This is an account of results in PubChem BioAssay (Tox21).

For assay [1], the target named is Gonadotropin-releasing hormone receptor (Homo sapiens) (UniProt P30968). The assay can be described thus: Human gonadotropin-releasing hormone receptor (GnRHR) small molecule agonists, calcium flux assay in GnRHR-HEK293 cells (AID 1920063). Also: nearly all actives have a fitted effect of over 35% in size. In a few lines:
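Cells: HEK293 stably expressing human GnRHR. Steps: overnight (18 h) culture, 1 h calcium dye loading at 37 C, compound addition, kinetic fluorescence read at 480/540 nm. Each compound tested at 15 concentrations in triplicate.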
(Calcium flux is commonly read through the fluorescence of an indicator in the cells.)

In assay [2] the target is KiSS-1 receptor (Homo sapiens) (UniProt Q969F8). The experiment in a line: Human kisspeptin (KISS1R) small molecule agonists, calcium flux assay in KISS1R-HEK293 cells (AID 1920064; active = well fitted activation curve with a large enough effect in the repeat runs). The procedure, abridged:
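Cells plated and incubated 18 h; dye added, 1 h at 37 C; compounds in DMSO pinned in; signal read at 480/540 nm every second for 3 min. Each compound tested at 15 concentrations in triplicate.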

Assay [3] in a line: G protein-coupled receptor (GPCR) small molecule agonists, calcium flux assay: HEK293 wild type cell line counter screen (AID 1920065). The procedure, abridged:
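Counter-screen of the Tox21 10K library for non-specific calcium release: dye-loaded cells received compounds in DMSO and were monitored by kinetic fluorescence (480/540 nm, 3 min). Fifteen concentrations, run in triplicate.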

The nature of assay [4]: p53 small molecule agonists, cell-based qHTS assay with human liver microsomes: qHTS cell viability counter screen (AID 1963579). Also: nearly all actives have a fitted effect of over 45% in size. In a few lines: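 Tox21 library compounds, delivered from DMSO stocks, were tested on p53RE-bla cells together with 0.5 mg/mL human liver microsomes and 0.5 mg/mL NADPH (final) over 16 h at 37 C; CellTiter-Glo luminescence served as the cytotoxicity measure.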

The nature of assay [5]: p53 small molecule agonists, cell-based qHTS assay with rat liver microsomes: qHTS cell viability counter screen (AID 1963580). Also: nearly all actives have a fitted effect of over 45% in size. The procedure, abridged:
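p53RE-bla HCT-116 cells (4,000/well) rested 5 h at 37 C, then given Tox21 compounds in DMSO with rat liver microsomes (0.5 mg/mL final) plus NADPH (0.5 mg/mL final) for 16 h at 37 C. Viability read by CellTiter-Glo luminescence after 30 min at room temperature.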

The nature of assay [6]: p53 small molecule agonists, cell-based qHTS assay: qHTS cell viability counter screen (AID 1963581). Also: nearly all actives have a fitted effect of over 45% in size. The procedure, abridged: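 Cells: HCT-116 with p53 response element-driven beta-lactamase. Treatment: 16 h, 37 C, compounds in DMSO. Read: CellTiter-Glo luminescence after 30 min RT.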
(In general: In qHTS, concentration-response curves come from the screen itself.)

Assay [7] has as its target 5-hydroxytryptamine receptor 2A (Homo sapiens) (UniProt P28223). The experiment in a line: 5-hydroxytryptamine receptor 2A (HTR2A) small molecule agonists, cell-based qHTS assay (AID 1963587). Also: nearly all actives have a fitted effect of over 30% in size. The procedure, abridged: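 HTR2A-CHO cells, plated 18 h at 37 C/5% CO2, dye-loaded 1 h at 37 C; compounds in DMSO added by pin tool (agonist mode). Intracellular calcium flux read as kinetic fluorescence on FDSS over 2 min at 1 s intervals.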

The target of assay [8] is Muscarinic acetylcholine receptor M1 (Homo sapiens) (UniProt P11229). The experiment in a line: Cholinergic receptor muscarinic 1 (CHRM1) small molecule antagonists, cell-based qHTS assay (AID 1963588). Also: nearly all actives have a fitted effect of over 40% in size. The procedure, abridged: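 CHRM1-CHO calcium-flux assay, antagonist mode. Cells were seeded 18 h, dye-loaded 1 h at 37 C and given compound for 5 min at RT, then acetylcholine was added at 50nM. FDSS fluorescence was read 3 min; 15 concentrations, three runs.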

Assay [9] is described as follows: cAMP Responsive Elements (CRE) small molecule agonists, cell-based qHTS assay (AID 1963590). The procedure, abridged:
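Agonist mode qHTS in CRE-bla HEK 293T cells: compounds dosed from DMSO for 3 h at 37 C/5% CO2, followed by LiveBLAzer B/G FRET substrate for 2 h at room temperature.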

A short description of assay [10]: cAMP Responsive Elements (CRE) small molecule antagonists, cell-based qHTS assay (AID 1963591; active = well fitted inhibition curve with a large enough effect in the signal ratio in the repeat runs, not every such curve was filed as active; the % refers to the signal ratio). In a few lines: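 Antagonist mode: test compounds are co-incubated with the adenylyl cyclase activator NKH477 (0.25 uM final) on CRE-bla HEK293T cells for 3 h at 37 °C, followed by LiveBLAzer substrate loading.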
The target in assay [11] is Beta-2 adrenergic receptor (Homo sapiens) (UniProt P07550). The experiment in a line: Adrenergic beta2 receptor (ADRB2) small molecule antagonists, cell-based qHTS assay (AID 1963592). Also: nearly all actives have a fitted effect of over 50% in size. Also: potency is read from the fitted curve at half-maximal effect. In a few lines:
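Cells (CHO, stable ADRB2 overexpression) incubated 18-20hr at 37C; compounds added from DMSO; agonist mix (1nM isoproterenol, 100uM IBMX, 25uM Ro-20-1724) added; 0.5hr RT; d2-cAMP and anti-cAMP-cryptate added; 1hr RT; 665/615 nm read.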

For assay [12] the target is unchanged. The assay can be described thus: Adrenergic beta2 receptor (ADRB2) small molecule agonists, cell-based qHTS assay (AID 1963593).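 Also: CHO cells stably overexpressing human ADRB2.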 In a few lines:
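CHO cells stably over-expressing ADRB2 were plated overnight at 37C, then dosed with compounds plus a stimulation mix containing 100uM IBMX and 25uM Ro-20-1724 for 0.5hr at room temperature. cAMP was measured by HTRF competition, 1hr.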

Assay [13] addresses D(2) dopamine receptor (Homo sapiens) (UniProt P14416). The experiment in a line: Dopamine D2 receptor (DRD2) small molecule agonists, cell-based qHTS assay (AID 1963594). Also: nearly all actives have a fitted effect of over 35% in size. In a few lines: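 HEK293 cells stably expressing DRD2 were cultured 24 h at 37 C, then given Ro20-1724 (0.1 mM final) and compounds for 10 min at room temperature. NKH477 (200nM) was then added for 30 min. cAMP was read by HTRF.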

Assay [14] is described as follows: p53 small molecule agonists, cell-based qHTS assay with human liver microsomes (AID 1963577).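 Also: p53 response element beta-lactamase reporter cells with liver microsomes plus NADPH.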 The procedure, abridged:
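Metabolically competent format: test substances, human liver microsomes and NADPH (both 0.5 mg/mL final) incubated with p53RE-bla cells 16 h at 37 C. Beta-lactamase reporter signal then quantified by fluorescence.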

Assay [15] can be described thus: p53 small molecule agonists, cell-based qHTS assay (AID 1963582; active = well fitted activation curve with a large enough effect in the signal ratio in the repeat runs, not every such curve was filed as active; the % refers to the signal ratio). The procedure, abridged:
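Quantitative HTS in p53RE-bla cells: after a 5 h settling period, compounds delivered in DMSO were left on cells for 16 h at 37 C, and reporter induction was measured as fluorescence following 2 h substrate loading.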

Assay [16] addresses 5-hydroxytryptamine receptor 2A (Homo sapiens) (UniProt P28223). The assay can be described thus: 5-hydroxytryptamine receptor 2A (HTR2A) small molecule antagonists, cell-based qHTS assay (AID 1963586). Also: nearly all actives have a fitted effect of over 45% in size. In a few lines:
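Antagonist-mode intracellular calcium assay: DOI (4 nM) added after 5 min compound pre-incubation at room temperature to dye-loaded HTR2A-CHO cells. Fluorescence followed for 3 min, sampled every second.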

Assay [17] concerns the target Muscarinic acetylcholine receptor M1 (Homo sapiens) (UniProt P11229). The assay can be described thus: Cholinergic receptor muscarinic 1 (CHRM1) small molecule agonists, cell-based qHTS assay (AID 1963589). Also: nearly all actives have a fitted effect of over 35% in size. The procedure, abridged: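 Agonist-mode qHTS in CHO cells stably carrying human muscarinic M1. Intracellular calcium is tracked by fluorescence every second after compound transfer; each compound runs at 15 concentrations in three independent runs.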

Assay [18] deals with D(2) dopamine receptor (Homo sapiens) (UniProt P14416). The experiment in a line: Dopamine D2 receptor (DRD2) small molecule antagonists, cell-based qHTS assay (AID 1963595; active = well fitted inhibition curve with a large enough effect in the signal ratio in the repeat runs, with a control signal flat; the % refers to the signal ratio). In a few lines:
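Antagonism was scored as restored cAMP in HEK293-DRD2 cells. These cells were stimulated with 200 nM NKH477 and 12 nM quinpirole for 30 min at room temperature, in the presence of 0.1 mM Ro20-1724.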

Assay [19] can be described thus: p53 small molecule agonists, cell-based qHTS assay with rat liver microsomes (AID 1963578). The procedure, abridged: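 Each plate received p53RE-bla cells, then compound, then rat liver microsomes and NADPH (both 0.5 mg/mL final). Plates were held 16 h at 37 C, and beta-lactamase activity was detected with LiveBLAzer over 2 h.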

Results filed as inconclusive are left out. Some structures have more than one record in an assay (separate samples or runs), and their calls can disagree. Calls of active or inactive are those of the source. Unless noted, calls follow the shape of the full dose curve.

Sequence of KiSS-1 receptor (Homo sapiens) (Q969F8 whole entry, looked up): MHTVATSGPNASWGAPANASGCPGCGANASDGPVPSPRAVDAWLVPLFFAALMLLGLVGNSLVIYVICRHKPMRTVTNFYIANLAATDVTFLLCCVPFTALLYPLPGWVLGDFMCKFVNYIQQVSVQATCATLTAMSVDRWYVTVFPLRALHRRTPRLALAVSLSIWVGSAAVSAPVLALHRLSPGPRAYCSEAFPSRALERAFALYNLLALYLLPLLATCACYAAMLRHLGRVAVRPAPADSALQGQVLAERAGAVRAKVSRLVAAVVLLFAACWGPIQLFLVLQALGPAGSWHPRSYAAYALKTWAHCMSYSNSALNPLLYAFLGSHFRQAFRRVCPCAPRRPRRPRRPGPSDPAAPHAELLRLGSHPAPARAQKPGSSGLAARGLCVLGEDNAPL
Sequence of Gonadotropin-releasing hormone receptor (Homo sapiens) (P30968 whole entry, looked up): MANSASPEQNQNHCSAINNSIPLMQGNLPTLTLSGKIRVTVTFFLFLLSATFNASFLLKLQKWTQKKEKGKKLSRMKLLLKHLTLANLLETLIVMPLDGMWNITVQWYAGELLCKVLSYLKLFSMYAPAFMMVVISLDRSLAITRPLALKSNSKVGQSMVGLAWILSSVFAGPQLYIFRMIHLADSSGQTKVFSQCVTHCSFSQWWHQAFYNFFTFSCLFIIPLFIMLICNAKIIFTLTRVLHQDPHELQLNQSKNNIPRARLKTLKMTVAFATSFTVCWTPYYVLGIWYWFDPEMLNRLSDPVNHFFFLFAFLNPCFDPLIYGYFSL
Sequence of Muscarinic acetylcholine receptor M1 (Homo sapiens) (P11229 whole entry, looked up): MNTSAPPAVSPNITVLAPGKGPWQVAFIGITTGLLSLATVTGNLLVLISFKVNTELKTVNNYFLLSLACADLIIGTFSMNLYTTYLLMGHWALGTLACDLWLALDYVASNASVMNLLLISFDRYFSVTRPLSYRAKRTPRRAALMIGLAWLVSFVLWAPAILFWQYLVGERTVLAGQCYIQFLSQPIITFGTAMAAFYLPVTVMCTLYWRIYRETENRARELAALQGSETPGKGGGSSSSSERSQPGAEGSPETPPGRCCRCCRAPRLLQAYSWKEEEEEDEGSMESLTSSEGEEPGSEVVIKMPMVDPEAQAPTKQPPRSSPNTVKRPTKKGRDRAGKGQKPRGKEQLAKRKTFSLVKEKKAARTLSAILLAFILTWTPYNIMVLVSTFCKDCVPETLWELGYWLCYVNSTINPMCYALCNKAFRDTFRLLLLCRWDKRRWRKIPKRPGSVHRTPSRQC
Sequence of Beta-2 adrenergic receptor (Homo sapiens) (P07550 whole entry, looked up): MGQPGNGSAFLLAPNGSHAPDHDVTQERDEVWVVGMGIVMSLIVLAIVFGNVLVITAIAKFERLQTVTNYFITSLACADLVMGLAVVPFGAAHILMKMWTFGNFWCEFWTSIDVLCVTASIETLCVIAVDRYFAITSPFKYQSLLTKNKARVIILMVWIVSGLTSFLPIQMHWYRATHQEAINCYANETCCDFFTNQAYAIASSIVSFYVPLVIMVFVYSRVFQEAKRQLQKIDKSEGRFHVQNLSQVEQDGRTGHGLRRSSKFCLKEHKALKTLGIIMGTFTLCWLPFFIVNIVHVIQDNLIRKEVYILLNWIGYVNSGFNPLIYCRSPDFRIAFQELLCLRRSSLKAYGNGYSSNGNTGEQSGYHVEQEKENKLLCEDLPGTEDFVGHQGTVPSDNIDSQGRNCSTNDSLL
Sequence of D(2) dopamine receptor (Homo sapiens) (P14416 whole entry, looked up): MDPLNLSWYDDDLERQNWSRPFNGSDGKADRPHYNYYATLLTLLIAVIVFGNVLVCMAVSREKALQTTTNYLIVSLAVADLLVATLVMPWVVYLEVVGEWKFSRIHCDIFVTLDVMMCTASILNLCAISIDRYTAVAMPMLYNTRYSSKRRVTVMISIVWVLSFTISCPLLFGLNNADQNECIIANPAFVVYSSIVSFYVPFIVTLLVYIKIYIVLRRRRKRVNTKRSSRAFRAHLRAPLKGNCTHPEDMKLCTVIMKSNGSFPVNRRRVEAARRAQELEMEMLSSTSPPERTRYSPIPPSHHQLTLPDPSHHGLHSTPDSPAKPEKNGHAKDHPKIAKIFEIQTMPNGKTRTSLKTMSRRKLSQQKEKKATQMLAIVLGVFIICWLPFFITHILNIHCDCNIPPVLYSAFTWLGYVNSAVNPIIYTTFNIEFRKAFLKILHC
Sequence of 5-hydroxytryptamine receptor 2A (Homo sapiens) (P28223 whole entry, looked up): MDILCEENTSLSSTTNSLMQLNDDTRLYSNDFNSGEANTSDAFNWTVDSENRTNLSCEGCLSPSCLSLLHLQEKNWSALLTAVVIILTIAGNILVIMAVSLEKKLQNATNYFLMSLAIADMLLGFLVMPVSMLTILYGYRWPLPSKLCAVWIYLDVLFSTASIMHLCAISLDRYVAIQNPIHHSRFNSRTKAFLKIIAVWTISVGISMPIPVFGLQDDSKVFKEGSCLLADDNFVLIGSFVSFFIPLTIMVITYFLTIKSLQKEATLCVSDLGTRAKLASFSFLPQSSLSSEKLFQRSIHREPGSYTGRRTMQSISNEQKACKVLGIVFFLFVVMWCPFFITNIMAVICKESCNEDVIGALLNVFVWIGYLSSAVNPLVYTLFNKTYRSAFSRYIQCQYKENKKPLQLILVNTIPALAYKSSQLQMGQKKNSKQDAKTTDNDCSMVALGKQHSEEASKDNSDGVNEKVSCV

Regarding `Cn1cnc2c1c(=O)[nH]c(=O)n2C`, the Potency entry in [1], in [2], in assay [3], in [4], in assay [5] and in [6] was “inactive” each time. The Potency entry in [7], in assay [8], in assay [9], in assay [10], in assay [11] and in assay [12] was “inactive” throughout. Besides, in assay [13], the Potency entry was “inactive”.

In the case of `C[Si](C)O[Si](C)C`, the Potency result in assay [1], in [2], in assay [3], in [14], in [4] and in [5] was “inactive” each time. For the same compound, the Potency result in assay [6], in assay [15], in assay [16], in [7], in assay [8] and in [17] was “inactive” throughout. Further, the Potency result in assay [9], in assay [10], in assay [11], in [12], in assay [13] and in assay [18] was “inactive” throughout.

Regarding `O=c1cc(CO)occ1O`, the Potency entry in [1], in assay [2], in [3], in assay [14], in [4] and in assay [5] was “inactive” throughout. Moreover, the Potency entry in assay [6], in assay [7], in assay [17], in assay [9], in [10] and in assay [11] was “inactive” in each case. Also, the Potency result in [13] and in assay [18] was “inactive” each time.

In the case of `C[C@H]1C[C@@H](O)CC(C)(C)C1`, the Potency entry in [1], in [2], in assay [3], in assay [14], in assay [19] and in [5] was “inactive” in each case. The Potency entry in assay [6], in assay [15], in assay [7], in [8], in [17] and in [9] was “inactive” in each case. Also, the Potency entry in assay [10], in assay [11], in assay [13] and in assay [18] was “inactive” each time.

For the compound `O=C(O)c1ccc(C(=O)O)c(C(=O)O)c1`, the Potency result in [1], in assay [3], in [4], in [5], in assay [6] and in [16] was “inactive” in each case. Also, the Potency result in assay [7], in assay [8], in assay [17], in [9], in [10] and in assay [11] was “inactive” in each case. Also, the Potency entry in assay [13] and in assay [18] was “inactive” in each case.

Take `C=C(C)C(=O)OCCC(C)OC(=O)C(=C)C` (centres undefined): the Potency entry in [1], in [2], in assay [14], in [19], in assay [4] and in assay [5] was “inactive” in each case. In addition, the Potency result in [6], in assay [15], in assay [7], in assay [8], in assay [17] and in assay [9] was “inactive” each time. Moreover, the Potency entry in assay [10], in assay [11], in assay [12], in assay [13] and in assay [18] was “inactive” in each case.

Consider `CCCCOCCOCCOCCO`, for which the Potency entry in assay [1], in assay [3], in assay [14], in [19], in assay [4] and in assay [5] was “inactive” each time. Moreover, the Potency result in assay [6], in assay [15], in assay [16], in assay [8], in [17] and in assay [9] was “inactive” throughout. Also, the Potency entry in assay [12], in [13] and in [18] was “inactive” in each case. The Potency in assay [11] is 30.3 µM (active) and inactive.

`NCCNCCNCCN`: the Potency entry in assay [1], in assay [2], in [14], in assay [19], in [5] and in assay [6] was “inactive” throughout. Moreover, the Potency result in assay [15], in assay [16], in assay [7], in assay [8], in assay [17] and in [9] was “inactive” throughout. Also, the Potency result in [10], in assay [11], in [12] and in assay [18] was “inactive” in each case.
